# In the supplement of paper PMC9023506:
# Counter-ions that a name gives are not always drawn.
# Tested on: Danio rerio larvae (5 dpf)
# Test: startle response to 20-s acoustic pulses, difference vs DMSO (percentage points (treated minus DMSO)); higher = more of the behaviour than the DMSO vehicle control
# Conditions: 10 µM; exposure time: 3 h pre-incubation + 3 h imaging
# Description: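 5-dpf wild-type zebrafish larvae were imaged in 96-well plates. They were treated with 190 Tocris FDA-approved drugs at 10 µM (1 µl/ml DMSO) for 3 h before and 3 h during imaging at 28.5 °C, 48 larvae per drug. Automated image analysis gave % time moving and optomotor responses. Values are drug group mean minus DMSO vehicle mean (n=844), in percentage points, for 10 behaviours.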
row,SMILES,startle response to 20-s acoustic pulses
1,Clc1ccc2nsnc2c1NC1=NCCN1 [Tizanidine hydrochloride],-1.69
2,CC(C)c1nc(CN(C)C(=O)N[C@H](C(=O)N[C@@H](Cc2ccccc2)C[C@H](O)[C@H](Cc2ccccc2)NC(=O)OCc2cncs2)C(C)C)cs1 [Ritonavir],1.92
3,N#Cc1ccc2[nH]cc(CCCCN3CCN(c4ccc5oc(C(N)=O)cc5c4)CC3)c2c1 [Vilazodone hydrochloride],-6.5
4,C[C@@H]1C[C@H]2[C@@H]3CCC4=CC(=O)C=C[C@]4(C)[C@@]3(F)[C@@H](O)C[C@]2(C)[C@@]1(O)C(=O)CO [Dexamethasone],-1.79
5,OCCOCCN1CCN(C2=Nc3ccccc3Sc3ccccc32)CC1 [Quetiapine hemifumarate],-1.65
6,C[C@@H](O[C@H]1OCCN(Cc2n[nH]c(=O)[nH]2)[C@H]1c1ccc(F)cc1)c1cc(C(F)(F)F)cc(C(F)(F)F)c1 [Aprepitant],-6.92
7,CN[C@H]1CC[C@@H](c2ccc(Cl)c(Cl)c2)c2ccccc21 [Sertraline hydrochloride],1.74
8,CN1CC2c3ccccc3Oc3ccc(Cl)cc3C2C1 (stereo not given) [Asenapine maleate],-6.44
9,CC(C)C(=O)OCC(=O)[C@@]12O[C@H](C3CCCCC3)O[C@@H]1C[C@H]1[C@@H]3CCC4=CC(=O)C=C[C@]4(C)[C@H]3[C@@H](O)C[C@@]12C [Ciclesonide],-4.94
10,COc1cc2nc(N3CCN(C(=O)c4ccco4)CC3)nc(N)c2cc1OC [Prazosin hydrochloride],5.19
11,Nc1ccn([C@@H]2O[C@H](CO)[C@@H](O)C2(F)F)c(=O)n1 [Gemcitabine hydrochloride],3.92
12,CN(C)C(=N)NC(=N)N [Metformin hydrochloride],-1.12
13,CO[C@H]1/C=C/O[C@@]2(C)Oc3c(C)c(O)c4c(O)c(c5c(nc6cc(C)ccn65)c4c3C2=O)NC(=O)/C(C)=C\C=C\[C@H](C)[C@H](O)[C@@H](C)[C@@H](O)[C@@H](C)[C@H](OC(C)=O)[C@@H]1C [Rifaximin],2.34
14,CC(=O)Oc1cc2c(s1)CCN(C(C(=O)C1CC1)c1ccccc1F)C2 (stereo not given) [Prasugrel],-10.9
15,CCOC(=O)N1CCC(=C2c3ccc(Cl)cc3CCc3cccnc32)CC1 [Loratidine],14.8
16,CC(=O)NC[C@H]1CN(c2ccc(N3CCOCC3)c(F)c2)C(=O)O1 [Linezolid],2.02
17,NC(=O)N1c2ccccc2C=Cc2ccccc21 [Carbamazepine],2.54
18,Nc1cc(N2CCCCC2)nc(N)[n+]1[O-] [Minoxidil],-2.65
19,CCCCNc1cc(C(=O)O)cc(S(N)(=O)=O)c1Oc1ccccc1 [Bumetanide],3.98
20,Cc1cccc(C)c1OCC(C)N (stereo not given) [Mexiletine hydrochloride],0.873

row,SMILES,startle response to 20-s acoustic pulses
1,CCCc1nn(C)c2c(=O)[nH]c(-c3cc(S(=O)(=O)N4CCN(C)CC4)ccc3OCC)nc12 [Sildenafil citrate],0.54
2,COCCCOc1cc(C[C@@H](C[C@H](N)[C@@H](O)C[C@H](C(=O)NCC(C)(C)C(N)=O)C(C)C)C(C)C)ccc1OC [Aliskiren hemifumarate],-0.0432
3,COc1cc2ncnc(Nc3ccc(F)c(Cl)c3)c2cc1OCCCN1CCOCC1 [Iressa],-2.19
4,CCOC(=O)[C@H](CCc1ccccc1)N[C@@H](C)C(=O)N1[C@H](C(=O)O)C[C@@H]2CCC[C@@H]21 [Ramipril],-1.54
5,CC(C)(C(=O)c1cccnc1)c1cccnc1 [Metyrapone],3.51
6,CCC(C)(C)C(=O)O[C@H]1C[C@@H](C)C=C2C=C[C@H](C)[C@H](CC[C@@H]3C[C@@H](O)CC(=O)O3)[C@H]21 [Simvastatin],3.9
7,CC(C)Nc1cccnc1N1CCN(C(=O)c2cc3cc(NS(C)(=O)=O)ccc3[nH]2)CC1 [Delavirdine mesylate],-4.51
8,O=c1[nH]c(=O)n([C@H]2C[C@H](O)[C@@H](CO)O2)cc1C(F)(F)F [Trifluorothymidine],1.37
9,CC(C)c1nc(N(C)S(C)(=O)=O)nc(-c2ccc(F)cc2)c1/C=C/[C@@H](O)C[C@@H](O)CC(=O)O [Rosuvastatin calcium],-3.11
10,CCCCCCCCc1ccc(CCC(N)(CO)CO)cc1,-1.81
11,Nc1nc2[nH]cc(CCc3ccc(C(=O)N[C@@H](CCC(=O)O)C(=O)O)cc3)c2c(=O)[nH]1 [Pemetrexed],-4.56
12,Cc1ccc(-c2cc(C(F)(F)F)nn2-c2ccc(S(N)(=O)=O)cc2)cc1 [Celecoxib],-6.81
13,CCCC1O[C@@H]2C[C@H]3[C@@H]4CCC5=CC(=O)C=C[C@]5(C)[C@H]4[C@@H](O)C[C@]3(C)[C@]2(C(=O)CO)O1 (stereo not given in full) [Budesonide],-5.65
14,CCc1nc(N)nc(N)c1-c1ccc(Cl)cc1 [Pyrimethamine],1.7
15,Cc1ccc(N(CC2=NCCN2)c2cccc(O)c2)cc1 [Phentolamine Mesylate],-1.56
16,COc1cc([C@@H]2c3cc4c(cc3[C@@H](O[C@@H]3O[C@@H]5CO[C@@H](C)O[C@H]5[C@H](O)[C@H]3O)[C@H]3COC(=O)[C@H]23)OCO4)cc(OC)c1O [Etoposide],-1.98
17,CC(C)N(CCCCOCC(=O)NS(C)(=O)=O)c1cnc(-c2ccccc2)c(-c2ccccc2)n1 [Selexipag],-1.31
18,COc1cc2nc(N3CCN(C(=O)C4COc5ccccc5O4)CC3)nc(N)c2cc1OC (stereo not given) [Doxazosin mesylate],7.2
19,Cc1c(-c2ccc(O)cc2)n(Cc2ccc(OCCN3CCCCCC3)cc2)c2ccc(O)cc12 [Bazedoxifene acetate],-4.17
20,N#C[C@@H]1C[C@@H]2C[C@@H]2N1C(=O)[C@@H](N)C12CC3CC(CC(O)(C3)C1)C2 [Saxagliptin hydrochloride],4.85
